Experimental data from publication PMC7862700, “An all-to-all approach to the identification of sequence-specific readers for epigenetic DNA modifications on cytosine”.

Columns and labels:
Assay in all cases: DAPPL (digital affinity profiling via proximity ligation, sequencing); 10 mM Tris-HCl pH 7.5, 50 mM NaCl, 1 mM DTT, 4% glycerol, room temperature, 30 min; GST-TFs on glutathione beads, 16-mer random dsDNA library, 0.1% formaldehyde crosslink after washing; high values mean tight binding
FLI1 = molecular target: T1, FLI1 (Homo sapiens, UniProt Q01543 1-452); details: protein: recombinant; tags: N-terminal GST; dsDNA, one strand shown
T1 sequence: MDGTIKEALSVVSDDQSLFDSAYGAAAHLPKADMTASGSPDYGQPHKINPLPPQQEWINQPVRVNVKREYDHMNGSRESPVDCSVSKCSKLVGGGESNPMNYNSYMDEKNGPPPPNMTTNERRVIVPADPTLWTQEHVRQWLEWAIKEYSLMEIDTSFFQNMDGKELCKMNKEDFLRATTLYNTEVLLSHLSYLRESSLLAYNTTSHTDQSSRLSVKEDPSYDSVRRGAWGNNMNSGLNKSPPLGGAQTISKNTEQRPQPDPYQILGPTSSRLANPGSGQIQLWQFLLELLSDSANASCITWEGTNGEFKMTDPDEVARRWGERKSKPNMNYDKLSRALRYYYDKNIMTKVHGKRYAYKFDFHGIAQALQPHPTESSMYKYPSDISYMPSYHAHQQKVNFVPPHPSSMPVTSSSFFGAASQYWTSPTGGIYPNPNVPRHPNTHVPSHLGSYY
Outline: (§1)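 A tag-only sample was pooled with DNA-barcoded human transcription factors that had been expressed in yeast as GST fusions and captured on glutathione beads. The pools were incubated for 30 min at room temperature with 200 nmole of a random double-stranded 16-mer DNA library in Tris/NaCl/DTT/glycerol buffer, then washed, crosslinked with 0.1% formaldehyde, proximity-ligated (BsaI/T4 ligase, 1 h, 37 °C), PCR-amplified and sequenced on an Illumina NextSeq500. Binding signal is each hexamer's read frequency for a factor divided by its frequency for the tag-only sample.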

ELK1 = molecular target: T2, ELK1 (Homo sapiens, UniProt P19419 1-428); details: protein: recombinant; tags: N-terminal GST; dsDNA, one strand shown
T2 sequence: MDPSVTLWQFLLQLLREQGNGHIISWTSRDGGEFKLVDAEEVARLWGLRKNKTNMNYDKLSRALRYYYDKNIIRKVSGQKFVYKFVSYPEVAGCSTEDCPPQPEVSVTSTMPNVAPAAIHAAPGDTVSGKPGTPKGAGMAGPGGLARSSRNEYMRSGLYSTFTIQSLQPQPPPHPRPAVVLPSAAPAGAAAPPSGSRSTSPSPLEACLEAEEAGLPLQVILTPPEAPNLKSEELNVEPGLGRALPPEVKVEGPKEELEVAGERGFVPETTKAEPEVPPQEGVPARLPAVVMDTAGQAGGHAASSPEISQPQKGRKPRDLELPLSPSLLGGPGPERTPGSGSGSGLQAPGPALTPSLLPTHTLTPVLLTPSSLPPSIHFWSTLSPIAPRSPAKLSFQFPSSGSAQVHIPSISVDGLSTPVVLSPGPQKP
Outline: as §1

GABPA = molecular target: T3, GABPA (Homo sapiens, UniProt Q06546 1-454); details: protein: recombinant; tags: N-terminal GST; dsDNA, one strand shown
T3 sequence: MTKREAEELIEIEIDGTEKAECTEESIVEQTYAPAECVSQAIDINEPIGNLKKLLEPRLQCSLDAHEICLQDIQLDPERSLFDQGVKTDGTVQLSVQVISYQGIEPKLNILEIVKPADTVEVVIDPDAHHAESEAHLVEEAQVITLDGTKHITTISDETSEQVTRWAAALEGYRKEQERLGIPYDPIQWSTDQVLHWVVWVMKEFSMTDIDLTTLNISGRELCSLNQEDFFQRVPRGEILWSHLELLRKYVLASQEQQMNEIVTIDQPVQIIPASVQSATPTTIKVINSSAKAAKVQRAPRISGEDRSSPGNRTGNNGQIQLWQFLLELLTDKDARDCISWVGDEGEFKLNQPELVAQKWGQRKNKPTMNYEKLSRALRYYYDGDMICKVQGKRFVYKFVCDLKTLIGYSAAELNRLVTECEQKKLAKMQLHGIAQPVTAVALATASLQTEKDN
Outline: as §1

ERG = molecular target: T4, ERG (Homo sapiens, UniProt P11308 1-479); details: protein: recombinant; tags: N-terminal GST; dsDNA, one strand shown
T4 sequence: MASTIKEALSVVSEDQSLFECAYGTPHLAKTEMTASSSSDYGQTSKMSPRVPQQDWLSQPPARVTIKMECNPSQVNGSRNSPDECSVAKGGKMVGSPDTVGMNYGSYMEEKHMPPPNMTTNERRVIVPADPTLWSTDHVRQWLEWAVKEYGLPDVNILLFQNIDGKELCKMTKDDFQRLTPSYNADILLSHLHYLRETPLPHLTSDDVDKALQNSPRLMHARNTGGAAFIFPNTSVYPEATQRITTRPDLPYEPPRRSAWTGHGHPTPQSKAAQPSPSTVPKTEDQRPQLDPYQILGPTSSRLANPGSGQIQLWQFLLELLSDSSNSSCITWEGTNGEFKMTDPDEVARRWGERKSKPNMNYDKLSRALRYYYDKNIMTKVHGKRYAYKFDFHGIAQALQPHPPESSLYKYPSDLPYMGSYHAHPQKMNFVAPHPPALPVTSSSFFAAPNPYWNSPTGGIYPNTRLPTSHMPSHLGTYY
Outline: as §1

ELF1 = ELF1 (Homo sapiens, UniProt P32519 1-619); details: protein: recombinant; tags: N-terminal GST; dsDNA, one strand shown
ELF1, sequence (P32519 whole entry): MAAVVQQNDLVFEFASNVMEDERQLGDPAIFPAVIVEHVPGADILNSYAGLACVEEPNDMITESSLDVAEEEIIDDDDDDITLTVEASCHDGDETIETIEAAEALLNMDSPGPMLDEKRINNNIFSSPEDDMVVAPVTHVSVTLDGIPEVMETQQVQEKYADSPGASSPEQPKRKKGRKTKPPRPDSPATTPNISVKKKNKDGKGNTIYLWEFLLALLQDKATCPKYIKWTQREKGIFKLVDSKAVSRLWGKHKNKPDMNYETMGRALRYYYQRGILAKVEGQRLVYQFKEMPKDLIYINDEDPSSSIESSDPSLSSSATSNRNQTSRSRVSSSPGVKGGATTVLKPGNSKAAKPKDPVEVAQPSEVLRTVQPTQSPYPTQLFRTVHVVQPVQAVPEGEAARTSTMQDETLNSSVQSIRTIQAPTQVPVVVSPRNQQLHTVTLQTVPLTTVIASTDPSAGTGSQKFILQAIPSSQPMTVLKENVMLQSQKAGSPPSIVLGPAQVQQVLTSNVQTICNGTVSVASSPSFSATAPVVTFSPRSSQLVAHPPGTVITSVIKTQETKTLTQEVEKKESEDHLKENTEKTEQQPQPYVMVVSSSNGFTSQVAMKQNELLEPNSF
Outline: as §1

EHF = molecular target: T5, EHF (Homo sapiens, UniProt Q9NZC4 1-300); details: protein: recombinant; tags: N-terminal GST; dsDNA, one strand shown
T5 sequence: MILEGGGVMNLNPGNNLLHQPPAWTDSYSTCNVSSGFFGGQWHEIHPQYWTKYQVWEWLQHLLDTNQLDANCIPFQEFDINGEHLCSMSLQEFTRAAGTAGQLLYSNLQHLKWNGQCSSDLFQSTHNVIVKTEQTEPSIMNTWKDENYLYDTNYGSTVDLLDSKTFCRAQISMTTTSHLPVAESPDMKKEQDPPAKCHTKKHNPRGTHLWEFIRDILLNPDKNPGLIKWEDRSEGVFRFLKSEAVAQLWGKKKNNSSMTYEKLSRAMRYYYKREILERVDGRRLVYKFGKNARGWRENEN
Outline: as §1

SPI1 = SPI1 (Homo sapiens, UniProt P17947 1-270); details: protein: recombinant; tags: N-terminal GST; dsDNA, one strand shown
Outline: as §1

SPIB = SPIB (Homo sapiens, UniProt Q01892 1-262); details: protein: recombinant; tags: N-terminal GST; dsDNA, one strand shown
SPIB, sequence (Q01892 whole entry): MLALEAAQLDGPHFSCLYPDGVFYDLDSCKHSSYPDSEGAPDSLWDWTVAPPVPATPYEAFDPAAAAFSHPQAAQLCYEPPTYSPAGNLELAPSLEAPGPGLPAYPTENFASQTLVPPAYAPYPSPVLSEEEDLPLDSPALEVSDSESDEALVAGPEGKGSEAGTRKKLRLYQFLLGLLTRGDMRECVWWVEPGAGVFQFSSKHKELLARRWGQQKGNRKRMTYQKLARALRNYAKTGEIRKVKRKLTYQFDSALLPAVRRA
Outline: as §1

ELK3 = molecular target: T6, ELK3 (Homo sapiens, UniProt P41970 1-407); details: protein: recombinant; tags: N-terminal GST; dsDNA, one strand shown
T6 sequence: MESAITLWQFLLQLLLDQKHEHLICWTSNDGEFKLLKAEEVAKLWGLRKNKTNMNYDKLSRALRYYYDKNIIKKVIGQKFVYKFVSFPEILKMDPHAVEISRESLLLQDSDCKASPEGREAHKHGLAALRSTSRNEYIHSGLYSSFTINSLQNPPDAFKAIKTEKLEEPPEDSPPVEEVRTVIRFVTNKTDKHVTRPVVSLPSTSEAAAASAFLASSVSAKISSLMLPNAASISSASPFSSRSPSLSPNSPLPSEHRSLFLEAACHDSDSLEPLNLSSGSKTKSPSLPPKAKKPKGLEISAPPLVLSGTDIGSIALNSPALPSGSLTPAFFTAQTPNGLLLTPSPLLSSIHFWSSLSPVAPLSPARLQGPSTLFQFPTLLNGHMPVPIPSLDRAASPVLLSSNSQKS
Outline: as §1

FEV = molecular target: T7, FEV (Homo sapiens, UniProt Q99581 1-238); details: protein: recombinant; tags: N-terminal GST; dsDNA, one strand shown
T7 sequence: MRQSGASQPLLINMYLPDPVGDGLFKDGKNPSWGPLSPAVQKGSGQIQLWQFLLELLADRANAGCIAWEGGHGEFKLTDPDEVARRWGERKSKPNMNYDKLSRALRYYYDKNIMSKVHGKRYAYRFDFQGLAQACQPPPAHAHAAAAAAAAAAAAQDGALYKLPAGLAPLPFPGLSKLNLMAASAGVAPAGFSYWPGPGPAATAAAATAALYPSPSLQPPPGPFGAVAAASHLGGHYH
Outline: as §1

ETV5 = ETV5 (Homo sapiens, UniProt P41161 1-510); details: protein: recombinant; tags: N-terminal GST; dsDNA, one strand shown
ETV5, sequence (P41161 whole entry): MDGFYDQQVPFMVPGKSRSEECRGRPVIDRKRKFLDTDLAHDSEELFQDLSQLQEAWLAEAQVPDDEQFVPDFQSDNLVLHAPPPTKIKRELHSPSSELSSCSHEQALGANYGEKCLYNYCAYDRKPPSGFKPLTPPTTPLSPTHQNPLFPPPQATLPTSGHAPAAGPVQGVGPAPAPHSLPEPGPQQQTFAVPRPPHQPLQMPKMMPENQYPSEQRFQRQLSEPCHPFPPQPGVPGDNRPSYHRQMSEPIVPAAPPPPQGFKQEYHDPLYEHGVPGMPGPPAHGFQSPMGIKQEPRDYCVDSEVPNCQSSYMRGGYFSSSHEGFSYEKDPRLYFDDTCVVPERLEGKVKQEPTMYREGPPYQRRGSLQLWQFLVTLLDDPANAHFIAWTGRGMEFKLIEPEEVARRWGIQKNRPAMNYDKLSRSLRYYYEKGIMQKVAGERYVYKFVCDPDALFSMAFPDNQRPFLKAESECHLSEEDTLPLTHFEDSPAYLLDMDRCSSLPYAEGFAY
Outline: as §1

HSF1 = HSF1 (Homo sapiens, UniProt Q00613 1-529); details: protein: recombinant; tags: N-terminal GST; chain copies: 3; dsDNA, one strand shown
HSF1, sequence (Q00613 whole entry): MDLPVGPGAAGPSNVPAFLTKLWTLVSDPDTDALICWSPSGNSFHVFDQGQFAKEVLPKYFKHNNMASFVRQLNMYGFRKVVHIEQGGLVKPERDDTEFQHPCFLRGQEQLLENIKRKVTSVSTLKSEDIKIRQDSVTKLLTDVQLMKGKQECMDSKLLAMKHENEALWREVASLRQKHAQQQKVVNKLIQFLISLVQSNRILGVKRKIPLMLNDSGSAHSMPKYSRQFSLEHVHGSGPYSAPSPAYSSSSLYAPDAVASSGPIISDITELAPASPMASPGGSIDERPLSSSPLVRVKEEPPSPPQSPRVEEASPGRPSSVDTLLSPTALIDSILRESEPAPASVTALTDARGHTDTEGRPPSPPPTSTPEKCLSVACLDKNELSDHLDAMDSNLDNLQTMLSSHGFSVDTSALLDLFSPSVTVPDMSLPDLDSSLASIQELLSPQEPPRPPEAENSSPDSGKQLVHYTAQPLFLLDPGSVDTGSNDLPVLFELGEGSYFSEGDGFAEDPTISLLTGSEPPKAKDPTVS
Outline: as §1

SPIC = molecular target: T8, SPIC (Homo sapiens, UniProt Q8N5J4 1-248); details: protein: recombinant; tags: N-terminal GST; dsDNA, one strand shown
T8 sequence: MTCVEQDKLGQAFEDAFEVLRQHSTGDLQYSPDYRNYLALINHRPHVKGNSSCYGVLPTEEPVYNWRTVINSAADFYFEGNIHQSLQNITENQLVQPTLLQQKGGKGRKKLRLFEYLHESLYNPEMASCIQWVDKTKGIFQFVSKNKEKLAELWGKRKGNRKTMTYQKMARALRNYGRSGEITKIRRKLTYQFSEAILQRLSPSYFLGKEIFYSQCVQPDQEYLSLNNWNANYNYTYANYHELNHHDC
Outline: as §1

ELF4 = ELF4 (Homo sapiens, UniProt Q99607 1-663); details: protein: recombinant; tags: N-terminal GST; dsDNA, one strand shown
ELF4, sequence (Q99607 whole entry): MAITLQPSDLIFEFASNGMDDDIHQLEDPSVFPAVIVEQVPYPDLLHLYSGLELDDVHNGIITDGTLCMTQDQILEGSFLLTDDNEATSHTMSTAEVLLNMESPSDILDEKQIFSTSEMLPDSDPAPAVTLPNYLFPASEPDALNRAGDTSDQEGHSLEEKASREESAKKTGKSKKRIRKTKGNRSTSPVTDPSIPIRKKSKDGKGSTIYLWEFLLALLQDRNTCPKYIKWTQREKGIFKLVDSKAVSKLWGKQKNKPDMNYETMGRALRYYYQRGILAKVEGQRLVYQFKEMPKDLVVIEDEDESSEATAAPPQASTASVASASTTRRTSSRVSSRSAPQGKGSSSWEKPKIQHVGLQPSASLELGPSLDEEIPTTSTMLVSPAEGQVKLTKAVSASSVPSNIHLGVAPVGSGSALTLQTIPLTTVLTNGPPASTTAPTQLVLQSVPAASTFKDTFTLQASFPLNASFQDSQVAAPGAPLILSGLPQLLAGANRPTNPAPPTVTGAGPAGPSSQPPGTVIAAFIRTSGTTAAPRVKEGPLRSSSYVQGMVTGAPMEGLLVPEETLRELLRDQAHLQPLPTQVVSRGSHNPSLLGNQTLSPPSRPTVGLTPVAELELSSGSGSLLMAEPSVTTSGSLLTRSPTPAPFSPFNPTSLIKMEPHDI
Outline: as §1

ELK4 = molecular target: T9, ELK4 (Homo sapiens, UniProt P28324-2 1-405); details: protein: recombinant; tags: N-terminal GST; dsDNA, one strand shown
T9 sequence: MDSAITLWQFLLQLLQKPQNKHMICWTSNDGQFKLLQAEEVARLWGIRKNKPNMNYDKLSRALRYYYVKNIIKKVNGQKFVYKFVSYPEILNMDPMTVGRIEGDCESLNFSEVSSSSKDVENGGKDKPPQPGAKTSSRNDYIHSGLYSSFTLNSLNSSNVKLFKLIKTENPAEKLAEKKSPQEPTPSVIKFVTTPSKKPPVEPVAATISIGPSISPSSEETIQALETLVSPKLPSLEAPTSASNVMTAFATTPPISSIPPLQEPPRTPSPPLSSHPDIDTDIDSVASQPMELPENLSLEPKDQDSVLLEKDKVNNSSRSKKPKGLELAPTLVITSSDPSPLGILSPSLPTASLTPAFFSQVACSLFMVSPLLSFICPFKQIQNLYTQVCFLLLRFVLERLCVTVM
Outline: as §1

ETV2 = molecular target: T10, ETV2 (Homo sapiens, UniProt O00321 1-342); details: protein: recombinant; tags: N-terminal GST; dsDNA, one strand shown
T10 sequence: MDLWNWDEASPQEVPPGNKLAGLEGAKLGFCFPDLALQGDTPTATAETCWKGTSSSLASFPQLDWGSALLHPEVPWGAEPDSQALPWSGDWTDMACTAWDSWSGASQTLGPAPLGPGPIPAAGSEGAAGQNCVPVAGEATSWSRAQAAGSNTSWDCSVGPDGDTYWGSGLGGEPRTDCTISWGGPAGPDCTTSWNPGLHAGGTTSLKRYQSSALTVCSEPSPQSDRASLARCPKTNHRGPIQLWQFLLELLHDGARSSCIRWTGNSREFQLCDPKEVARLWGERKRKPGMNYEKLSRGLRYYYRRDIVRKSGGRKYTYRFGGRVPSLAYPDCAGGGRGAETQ
Outline: as §1

ELF3 = molecular target: T11, ELF3 (Homo sapiens, UniProt P78545 1-371); details: protein: recombinant; tags: N-terminal GST; dsDNA, one strand shown
T11 sequence: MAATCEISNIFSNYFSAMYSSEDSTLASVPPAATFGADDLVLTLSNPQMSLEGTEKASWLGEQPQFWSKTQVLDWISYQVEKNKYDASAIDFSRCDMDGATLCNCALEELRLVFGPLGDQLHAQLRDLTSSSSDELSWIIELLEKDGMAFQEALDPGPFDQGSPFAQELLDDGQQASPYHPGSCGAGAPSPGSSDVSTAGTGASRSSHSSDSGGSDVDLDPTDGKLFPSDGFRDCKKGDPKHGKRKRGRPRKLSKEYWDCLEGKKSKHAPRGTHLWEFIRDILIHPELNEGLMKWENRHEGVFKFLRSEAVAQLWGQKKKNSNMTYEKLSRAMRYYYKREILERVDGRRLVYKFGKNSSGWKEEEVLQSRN
Outline: as §1

CRX = CRX (Homo sapiens, UniProt O43186 1-299); details: protein: recombinant; tags: N-terminal GST; dsDNA, one strand shown
CRX, sequence (O43186 whole entry): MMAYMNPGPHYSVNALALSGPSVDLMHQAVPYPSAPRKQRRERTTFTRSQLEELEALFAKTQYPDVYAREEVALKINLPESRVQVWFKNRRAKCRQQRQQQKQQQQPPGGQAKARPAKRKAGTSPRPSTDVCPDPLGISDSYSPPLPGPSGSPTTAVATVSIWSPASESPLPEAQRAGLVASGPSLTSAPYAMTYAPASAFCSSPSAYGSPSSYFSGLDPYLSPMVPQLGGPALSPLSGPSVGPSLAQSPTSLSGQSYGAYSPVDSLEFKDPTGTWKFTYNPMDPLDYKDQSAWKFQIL
Outline: as §1

ETV1 = ETV1 (Homo sapiens, UniProt P50549 1-477); details: protein: recombinant; tags: N-terminal GST; dsDNA, one strand shown
ETV1, sequence (P50549 whole entry): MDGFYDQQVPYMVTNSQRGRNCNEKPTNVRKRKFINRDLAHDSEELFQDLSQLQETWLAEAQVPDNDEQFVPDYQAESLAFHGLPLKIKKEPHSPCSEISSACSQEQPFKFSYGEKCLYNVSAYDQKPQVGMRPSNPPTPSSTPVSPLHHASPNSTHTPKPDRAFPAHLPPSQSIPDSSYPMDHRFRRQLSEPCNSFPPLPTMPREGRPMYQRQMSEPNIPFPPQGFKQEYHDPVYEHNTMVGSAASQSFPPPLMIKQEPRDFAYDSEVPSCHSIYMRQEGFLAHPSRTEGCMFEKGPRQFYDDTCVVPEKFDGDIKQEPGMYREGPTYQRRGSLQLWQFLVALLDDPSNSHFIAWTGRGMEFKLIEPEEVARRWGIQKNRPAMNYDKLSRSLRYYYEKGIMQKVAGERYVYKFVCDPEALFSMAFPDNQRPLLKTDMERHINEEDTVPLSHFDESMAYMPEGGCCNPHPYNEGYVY
Outline: as §1

For TTTTCT, the binding signal (FLI1) was 1.31 fold enrichment (6-mer frequency, TF over GST control), the binding signal (ELK1) was 1.29 fold enrichment (6-mer frequency, TF over GST control) and the binding signal (GABPA) was 1.27 fold enrichment (6-mer frequency, TF over GST control). The binding signal (ERG) was 1.34 fold enrichment (6-mer frequency, TF over GST control), the binding signal (ELF1) was 1.29 fold enrichment (6-mer frequency, TF over GST control) and the binding signal (EHF) was 1.46 fold enrichment (6-mer frequency, TF over GST control). The binding signal (SPI1) was 1.45 fold enrichment (6-mer frequency, TF over GST control), the binding signal (SPIB) was 1.18 fold enrichment (6-mer frequency, TF over GST control) and the binding signal (ELK3) was 1.31 fold enrichment (6-mer frequency, TF over GST control). The binding signal (FEV) was 1.26 fold enrichment (6-mer frequency, TF over GST control), the binding signal (ETV5) was 1.28 fold enrichment (6-mer frequency, TF over GST control) and the binding signal (HSF1) was 2.46 fold enrichment (6-mer frequency, TF over GST control). For the same sequence, the binding signal (SPIC) was 1.15 fold enrichment (6-mer frequency, TF over GST control), the binding signal (ELF4) was 1.46 fold enrichment (6-mer frequency, TF over GST control) and the binding signal (ELK4) was 1.32 fold enrichment (6-mer frequency, TF over GST control). The binding signal (ETV2) was 1.48 fold enrichment (6-mer frequency, TF over GST control), the binding signal (ELF3) was 1.35 fold enrichment (6-mer frequency, TF over GST control) and the binding signal (CRX) was 1.61 fold enrichment (6-mer frequency, TF over GST control). For the same sequence, the binding signal (ETV1) was 1.21 fold enrichment (6-mer frequency, TF over GST control).
